This is an account of results in PubChem BioAssay AID492954 (National Center for Advancing Translational Sciences (NCATS), 2010).

“And” between values parts separate entries of the source, which are not always exact repeats. Equal values may be shown once. Results filed as inconclusive are left out. The source made the active and inactive calls. The call rests on the fitted dose curve.

The nature of this assay: Mouse Th17 T cell differentiation assay for inhibitors of ROR gamma transcriptional activity. Conditions: mouse naive CD4 T cells Th17, IL17a-GFP flow cytometry; series mostly up to 20 µM; IL17a-GFP activity, % of control: at the top concentration. From the text: NIH Molecular Libraries Probe Production Network [MLPCN] NIH Chemical Genomics Center [NCGC] MLPCN Grant: R03 DA026211-01 Assay Provider: Dan Littman, New York University Keywords: NIH Roadmap, MLPCN, MLI, MLSMR, qHTS, NCGC, qHTS, nuclear hormone receptor, retinoic acid-related orphan receptor, ROR gamma Assay Overview: The retinoic acid-related orphan receptor (ROR) gamma is a transcription factor that has a central role in the differentiation of Th17 cells, a subset of T helper cells that secrete the inflammatory cytokines IL-17a, IL-17f, and IL-22. Th17 cells have been implicated in graft versus host disease, autoimmune disease and asthma. ROR gamma is induced in naive T helper cells in the presence of TGF-beta combined with IL-6, IL-21, or IL-23, and thereafter directs the expression of the Th17 lineage cytokines. To confirm inhibition of ROR gamma, compounds were tested in a mouse Th17 T cell differentiation assay. Th17 differentiation was tracked by expression of a GFP reporter under the control of the endogenous IL-17a promoter using flow cytometry. Compounds that block ROR gamma activity prevent expression of the IL17a-GFP reporter.
Assay Protocol Summary: Cells from lymph nodes and spleens derived from six to eight week old IL17a-GFP mice (Biocytogen LLC) were used for T cell purification. B220- cells were isolated on an autoMACS Pro with bead depletion of B220+ cells (Miltenyi). Naive CD4+ T cell were further purified as TCRb+CD8- DAPI- CD19- CD4+CD25- CD62L+CD44low/Int by cell sorting on a FACSAria (BD). Cells were cultivated in an incubator at 37 C and 5% CO2 in RPMI 1640 medium (Invitrogen) supplemented with 10% (vol/vol) heat-inactivated FBS (Hyclone), penicillin-streptomycin, 2 mM glutamine and 0.1 mM nonessential amino acids. Cells were seeded on day 0 at a density of 0.4x10^5 cells per ml in 96-well plates coated with anti-CD3e (5 ug/ml) and anti-CD28 (10 ug/ml). Cells were cultured for 4-5 days in Th17 (TGFb (0.3 ng/ml), IL6 (20 ng/ml), anti-IFN-g, and anti-IL-4) condition. At day 1, compounds dissolved in DMSO were added. GFP expression was assayed on day 4 or 5 with DAPI- and PECy7-conjugated CD4+ cells. An LSR II (BD Biosciences) and FlowJo software (Tree Star) were used for flow cytometry. Keywords: NIH Roadmap, MLPCN, MLI, MLSMR, qHTS, NCGC, qHTS, nuclear hormone receptor, retinoic acid-related orphan receptor, ROR gamma
With `COc1cc(O)c(C(CC(=O)N2CC(C)OC(C)C2)c2ccc3c(c2)OCO3)c(OC)c1` (stereo not given), the Potency is 800 nM (active).
Take `COc1cc(O)c(C(CC(=O)N2CC(C)CC(C)C2)c2ccc(O)cc2)c(OC)c1` (stereo not given): the Potency is 300 nM (active).
As for `COc1cc(O)c(C(CC(=O)N2CCC(C)CC2)c2ccc3c(c2)OCO3)c(OC)c1` (stereo not given), the “IL17a-GFP activity, % of control” value is 78.2% (inactive).
`COc1cccc(O)c1C(CC(=O)N1CCCC(C)C1)c1ccc2c(c1)OCO2` (stereo not given): the “IL17a-GFP activity, % of control” value is 55.9% (inactive).
For `COc1cc(O)c(C(CC(=O)N2CCCC(C(F)(F)F)C2)c2ccc3c(c2)OCO3)c(OC)c1` (stereo not given), the Potency is 7000 nM (active).
For the compound `COc1ccc(C(CC(=O)N2CCCC(C)C2)c2c(O)cc(OC)cc2OC)c(OC)c1` (stereo not given), the “IL17a-GFP activity, % of control” value is 158% (inactive).
In the case of `COc1cc(O)c(C(CC(=O)N2C[C@H](C)C[C@H](C)C2)c2ccc3c(c2)OCO3)c(OC)c1` (stereo not given in full), the Potency was 400 nM (active).
Turning to `COc1cc(OC)c(C(CC(=O)N2CC(C)CC(C)C2)c2ccc3c(c2)OCO3)c(OCC(N)=O)c1` (stereo not given), the “IL17a-GFP activity, % of control” value was 55.9% (inactive).
In the case of `COc1cc(OC)c(C(CC(=O)N2CC(C)CC(C)C2)c2ccc3c(c2)OCO3)c(OCC#N)c1` (stereo not given), the Potency was 3000 nM (active).
On the same count and under the same terms, for `COc1cc(O)c(C(CC(=O)N2CCCC(C)C2)c2ccc(C)cc2)c(OC)c1` (stereo not given) the value was 4000 nM (active); for `COc1ccc(C(CC(=O)N2CCCC(C)C2)c2c(O)cc(OC)cc2OC)cc1` (stereo not given), 5000 nM (active).
The same measure, in the same setting: for `COc1cc(O)c(C(CC(=O)N2CCCC(C)C2)c2cccs2)c(OC)c1` (stereo not given) the value was 6000 nM (active); for `COc1cc(OC)c(C(CC(=O)N2CCCC(C)C2)c2ccc3c(c2)OCO3)c(OC)c1` (stereo not given), 2000 nM (active); for `COc1cc(O)c(C(CC(=O)N2CC(C)CC(C)C2)c2ccc(C)cc2)c(OC)c1` (stereo not given), 500 nM (active).
In the case of `COc1cc(O)c(C(CC(=O)N2CC(C)CC(C)C2)c2ccc(N(C)C)cc2)c(OC)c1` (stereo not given), the Potency is 400 nM (active).
On the same count and under the same terms, for `COc1cc(O)c(C(CC(=O)N2CCCC(C)(C)C2)c2ccc3c(c2)OCO3)c(OC)c1` (stereo not given) the value was 6000 nM (active).
As to `COc1cc(O)c(C(CC(=O)N2CC(C)CC(C)C2)c2ccc3c(c2)OCO3)c(OC)c1` (stereo not given), the Potency is 500 nM (active) and 700 nM (active).
Same read-out and setting: for `COCOc1cc(OC)cc(OC)c1C(CC(=O)N1CC(C)CC(C)C1)c1ccc2c(c1)OCO2` (stereo not given) the value was 1000 nM (active); for `COc1cc(OC)c(C(CC(=O)N2CC(C)CC(C)C2)c2ccc3c(c2)OCO3)c(OC)c1` (stereo not given), 800 nM (active).
For the compound `COc1cc(O)c(C(CC(=O)N2CCCC(C)C2)c2ccccc2)c(OC)c1` (stereo not given), the “IL17a-GFP activity, % of control” value was 103% (inactive).
On the same count and under the same terms, for `COc1cc(O)c(C(CC(=O)N2CC(C)NC(C)C2)c2ccc3c(c2)OCO3)c(OC)c1` (stereo not given) the value was 87.7% (inactive).
Regarding `COc1cc(O)c(C(CC(=O)N2CC(C)CC(C)C2)c2ccc3c(c2)OCCO3)c(OC)c1` (stereo not given), the Potency was 300 nM (active).
As for `COc1ccc(C(CC(=O)N2CCCC(C)C2)c2ccc3c(c2)OCO3)c(O)c1` (stereo not given), the “IL17a-GFP activity, % of control” value is 102% (inactive).
Still for that read-out and setting: for `COc1cc(O)c(C(CC(=O)N2CCCC(C)C2)c2ccccc2C)c(OC)c1` (stereo not given) the value was 105% (inactive).
Consider `COc1ccc(C(CC(=O)N2CC(C)CC(C)C2)c2c(O)cc(OC)cc2OC)cc1` (stereo not given), for which the Potency was 400 nM (active).
